From the supplement of paper PMC3545927
This is one part of the list. No count for the full screen is at hand.

B1: HC2060 (peptide)
chain: CAVVCCSCSYAGNASASA
B2: HC2021 (peptide)
chain: CAVNCCSMSYAGNASASA
B3: HC1709 (peptide)
chain: CAMEYCSQHLAGNASASA
B4: FS-12 (peptide)
chain: CAAVGRRVRSAGNASASA
B5: FS-1079 (peptide)
chain: CASEARMVRSAGNASASA
B6: HC418 (peptide)
chain: CAVVGTTDRSAGNASASA
B7: HC508 (peptide)
chain: CANIVDVQYLAGNASASA
B8: HC1304 (peptide)
chain: CAVWARPDYNAGNASASA
B9: HC692 (peptide)
chain: CASTAAQTFLAGNASASA
B10: FS-2255 (peptide)
chain: CAREKRQAKHAGNASASA
B11: FS-2484 (peptide)
chain: CAREKKDVLAAGNASASA
B12: FS-1851 (peptide)
chain: CAREKRDSVCAGNASASA
B13: FS-2007 (peptide)
chain: CAREKRHRKKAGNASASA
B14: FS-1693 (peptide)
chain: CAREKRDVQPAGNASASA
B15: HC423 (peptide)
chain: CAPTYSWGENAGNASASA
B16: FS-1882 (peptide)
chain: CALQGREQLTAGNASASA
B17: HC1248 (peptide)
chain: CALTDPSHITAGNASASA
B18: HC424 (peptide)
chain: CAYSWGENDTAGNASASA
B19: FS-656 (peptide)
chain: CAGQARWKRPAGNASASA
B20: FS-904 (peptide)
chain: CAYSQRWKRTAGNASASA
B21: FS-1033 (peptide)
chain: CALTYRAKRTAGNASASA
B22: FS-685 (peptide)
chain: CALQRRWKRTAGNASASA
B23: HC1513 (peptide)
chain: CALTTSCGNTAGNASASA
B24: HC408 (peptide)
chain: CAGIVPAKSVAGNASASA
B25: FS-2111 (peptide)
chain: CARWRRSAPGAGNASASA
B26: HC2544 (peptide)
chain: CASTPCSAILAGNASASA
B27: HC2558 (peptide)
chain: CASTPCSATLAGNASASA
B28: FS-3132 (peptide)
chain: CARWRRHQEGAGNASASA
B29: FS-3133 (peptide)
chain: CARWRRSDILAGNASASA
B30: FS-2846 (peptide)
chain: CARWRRVAVGAGNASASA
B31: HC298 (peptide)
chain: CALYVGDLCGAGNASASA
B32: HC438 (peptide)
chain: CAMNSTGFTKAGNASASA
B33: HC1332 (peptide)
chain: CAALAELATRAGNASASA
B34: FS-2584 (peptide)
chain: CARQKKAAEKAGNASASA
B35: FS-2175 (peptide)
chain: CARQVRYLEKAGNASASA
B36: FS-2510 (peptide)
chain: CARQRRALERAGNASASA
B37: FS-1769 (peptide)
chain: CARQRRALEKAGNASASA
B38: FS-2761 (peptide)
chain: CARQRRGEERAGNASASA
B39: FS-2173 (peptide)
chain: CARQRRDLLNAGNASASA
B40: HC2376 (peptide)
chain: CAEVPCHGPSAGNASASA
B41: HC1412 (peptide)
chain: CALSVEEACSAGNASASA
B42: FS-121 (peptide)
chain: CADIARARRVAGNASASA
B43: FS-1258 (peptide)
chain: CARHRRPRRVAGNASASA
B44: FS-1495 (peptide)
chain: CATNNRKIRVAGNASASA
B45: FS-499 (peptide)
chain: CASHRRQRRVAGNASASA
B46: FS-36 (peptide)
chain: CAISRRQRRVAGNASASA
B47: FS-849 (peptide)
chain: CAQRHRQGRVAGNASASA
B48: FS-677 (peptide)
chain: CAKNQRKIRIAGNASASA

Molecular target: furin, P09958
Sequence (P09958 whole entry): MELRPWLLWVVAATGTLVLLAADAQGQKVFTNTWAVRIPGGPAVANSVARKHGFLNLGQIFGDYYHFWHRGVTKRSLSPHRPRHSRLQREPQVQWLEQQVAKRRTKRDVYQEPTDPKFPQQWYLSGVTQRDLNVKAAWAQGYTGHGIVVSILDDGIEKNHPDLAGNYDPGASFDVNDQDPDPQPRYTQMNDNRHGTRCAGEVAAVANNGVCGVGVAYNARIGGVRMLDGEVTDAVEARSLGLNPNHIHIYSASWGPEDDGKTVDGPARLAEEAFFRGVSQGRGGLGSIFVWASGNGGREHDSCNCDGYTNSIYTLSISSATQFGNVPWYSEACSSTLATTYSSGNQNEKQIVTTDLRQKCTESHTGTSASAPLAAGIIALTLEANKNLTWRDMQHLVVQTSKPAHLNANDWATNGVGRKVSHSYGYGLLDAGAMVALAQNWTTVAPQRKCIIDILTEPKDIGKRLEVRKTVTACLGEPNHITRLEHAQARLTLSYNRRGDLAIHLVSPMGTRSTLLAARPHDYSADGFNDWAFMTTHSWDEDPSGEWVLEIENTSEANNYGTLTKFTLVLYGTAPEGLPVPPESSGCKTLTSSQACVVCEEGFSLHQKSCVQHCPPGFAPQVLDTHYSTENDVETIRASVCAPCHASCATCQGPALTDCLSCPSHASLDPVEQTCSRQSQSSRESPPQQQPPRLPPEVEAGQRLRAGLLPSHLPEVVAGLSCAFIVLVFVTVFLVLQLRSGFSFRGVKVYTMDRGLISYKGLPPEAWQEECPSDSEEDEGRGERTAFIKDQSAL
Test: furin cleavage Z-score vs untreated control; higher = more cleavage, active = 3.5 or more, inactive = 1 or less, 8 variable residues between constant flanks
Procedure, shortened: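 Furin-free reactions served as the baseline for the cleavage Z-score, which is the log read count lowess-adjusted and scaled by median absolute deviation. Counts came from released DNA, adapter-tagged by PCR and sequenced. Purified furin had cut 8-mer peptides fused to a cDNA oligonucleotide on magnetic beads during 7.5, 15 or 30 min at 1:10 enzyme:substrate.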
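Further: purified furin at 1:10 enzyme:substrate in 50 mM HEPES pH 7.5.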

Sequence	furin cleavage Z-score (7.5 min)	furin cleavage Z-score (15 min)	furin cleavage Z-score (30 min)
B1	-1.87 (inactive)	-2.14 (inactive)	-0.914 (inactive)
B2	0.193 (inactive)	1.19	-0.734 (inactive)
B3	1.22	0.203 (inactive)	0.301 (inactive)
B4	9.92 (active)	9.75 (active)	7.92 (active)
B5	1.59	3.05	3.76 (active)
B6	0.937 (inactive)	1.04	0.404 (inactive)
B7	-0.996 (inactive)	-0.739 (inactive)	-1.04 (inactive)
B8	0.568 (inactive)	-0.706 (inactive)	-1.06 (inactive)
B9	-0.854 (inactive)	-1.17 (inactive)	0.0229 (inactive)
B10	8.15 (active)	10.9 (active)	9.4 (active)
B11	0.263 (inactive)	0.353 (inactive)	1.5
B12	1.11	-0.614 (inactive)	2.31
B13	-1.19 (inactive)	-0.208 (inactive)	-0.665 (inactive)
B14	10.8 (active)	12.3 (active)	8.99 (active)
B15	0.499 (inactive)	-1.13 (inactive)	0.237 (inactive)
B16	0.515 (inactive)	-3.14 (inactive)	-0.352 (inactive)
B17	-1.48 (inactive)	0.964 (inactive)	-1.35 (inactive)
B18	-0.162 (inactive)	-1.61 (inactive)	0.0496 (inactive)
B19	0.0361 (inactive)	0.0218 (inactive)	-0.505 (inactive)
B20	8.92 (active)	9.32 (active)	7.56 (active)
B21	10.2 (active)	12 (active)	9.3 (active)
B22	12.5 (active)	11.8 (active)	10 (active)
B23	0.0451 (inactive)	-1.21 (inactive)	-0.123 (inactive)
B24	-0.985 (inactive)	0.152 (inactive)	0.898 (inactive)

Sequence	furin cleavage Z-score (7.5 min)	furin cleavage Z-score (15 min)	furin cleavage Z-score (30 min)
B25	8.14 (active)	8.62 (active)	5.76 (active)
B26	1.05	1.22	0.242 (inactive)
B27	0.0385 (inactive)	-0.233 (inactive)	-0.615 (inactive)
B28	0.592 (inactive)	1.08	1.98
B29	1.69	5.44 (active)	6.95 (active)
B30	0.992 (inactive)	1.04	3.3
B31	-1.6 (inactive)	-0.331 (inactive)	-1.76 (inactive)
B32	0.142 (inactive)	-0.334 (inactive)	0.353 (inactive)
B33	-0.307 (inactive)	-0.0975 (inactive)	-0.283 (inactive)
B34	-1.07 (inactive)	-0.974 (inactive)	1.2
B35	0.662 (inactive)	1.05	1.72
B36	7.27 (active)	9.89 (active)	9.73 (active)
B37	5.5 (active)	5.75 (active)	6.8 (active)
B38	2.18	0.285 (inactive)	0.208 (inactive)
B39	6.3 (active)	11.7 (active)	11.3 (active)
B40	-0.0304 (inactive)	0.46 (inactive)	-1.34 (inactive)
B41	-1.32 (inactive)	0.888 (inactive)	-0.38 (inactive)
B42	-0.464 (inactive)	-0.299 (inactive)	0.591 (inactive)
B43	3.43	4.61 (active)	4.95 (active)
B44	2.37	4.37 (active)	4.34 (active)
B45	7.8 (active)	8.25 (active)	6.5 (active)
B46	5.61 (active)	5.68 (active)	6.35 (active)
B47	-0.109 (inactive)	1.55	0.481 (inactive)
B48	-0.0796 (inactive)	0.212 (inactive)	1.01
